Several values for one entry are separate records, joined by “and”; a condition that tells them apart may be missing. Identical values can stand only once. Values without a mark were called inactive. Results filed as inconclusive are left out. Entries that show only a call come without a potency. Activity calls are given as the source filed them. Unless noted, the call rests on the fitted dose curve; in most records, active means well fitted curve in the direction sought with a large enough effect; inconclusive means small, poorly fitted or top-dose-only effect, or another doubt; inactive means no such curve, though single readings can be large; an effect the other way counts as inactive or inconclusive.
Experiments:
[1] = Cell Viability - BJ (AID 421; calls by dose curve;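 further: potency means the concentration at half of the fitted maximal effect; cells exposed to compound for 40 hours at 37 °C before readout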); conditions: BJ fibroblast viability, qHTS
In short: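 Luminescent ATP signal (CellTiter-Glo, 20 min at room temperature) served as the read-out of viable BJ cells after 40 hours of compound treatment. Responses were scaled between DMSO and 100 uM tamoxifen, and AC50 values were obtained by Hill modeling.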

[2] = Cell Viability - Jurkat (AID 426;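 active means dose-dependent loss of cell ATP signal giving a full or clear fitted curve, ranked by lower potency value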;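 further: potency means the concentration at half of the fitted maximal effect; cells exposed to compound for 40 hours at 37 °C before ATP read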); conditions: qHTS
In short: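 Cytotoxicity taken as drop in cellular ATP (CellTiter-Glo luminescence, 20 min room temperature) after 40 hr, 37C treatment of 5000 Jurkat Clone E6-1 cells per well; concentration-response fitted with Hill equation for AC50.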

[3] = Cell Viability - Hek293 (AID 427;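 active means compounds whose dose-response curve shows a full or clear partial loss of cell viability, called from curve shape rather than a numeric limit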;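 further: potency means the concentration at half of the fitted maximal effect; cells exposed to compound for 40 hours at 37 °C before reading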); conditions: qHTS
In short: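 Luminescent ATP read-out (CellTiter-Glo, 20 min RT) after 40 hr compound exposure at 37 °C in complete medium. Signal normalized to DMSO (basal) and 100 uM tamoxifen (100% inhibition); concentration-response fitted with the standard Hill equation to give AC50.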

[4] = Cell Viability - HepG2 (AID 433; calls by dose curve;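 further: potency means the concentration at half of the fitted maximal effect; potency for ATP loss meaning cytotoxicity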); conditions: qHTS
In short: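 ATP luminescence (CellTiter-Glo) after 40 h compound exposure, 37 °C, HepG2, 1500 cells/well, complete medium. Normalized: DMSO = basal, 100 uM tamoxifen = 100% inhibition. AC50 via standard Hill equation.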

[5] = Cell Viability - MRC5 (AID 434; calls by dose curve;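 further: potency means the concentration at half of the fitted maximal effect; cells exposed to compound for 40 hours at 37 °C; potency reflects cytotoxicity seen as loss of intracellular ATP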); conditions: MRC5 lung fibroblast viability, qHTS
In short: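 AC50 values come from Hill-equation fits of intracellular ATP loss, measured by CellTiter-Glo luminescence. Normal lung fibroblasts (MRC5) had 40 hr compound treatment at 37 C, normalized between DMSO and 100 uM tamoxifen.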

[6] = Cell Viability - SK-N-SH (AID 435; calls by dose curve; further: potency means the concentration at half of the fitted maximal effect); conditions: SK-N-SH neuroblastoma cell viability qHTS
In short: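 CellTiter-Glo ATP luminescence, 20 min RT read; cells pre-plated 5 hr, compound 40 hr at 37 °C, 1500 cells/well, complete medium. Normalized DMSO = 0, 100 uM tamoxifen = 100% inhibition; Hill-fit AC50.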

[7] = Cell Viability - HUV-EC-C (AID 542); conditions: HUV-EC-C endothelial cell viability, qHTS; series mostly up to 92.2 µM; further: nearly all actives have a fitted effect of over 35% in size
In short: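 CellTiter-Glo luminescence measured ATP loss in HUV-EC-C cells (1000/well) after 40 hr compound exposure at 37 °C, in complete culture medium. Concentration-response data were Hill-fitted to give AC50.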

[8] = Cellular Toxicity (caspase-3) HepG2 (AID 654); conditions: HepG2 caspase-3 activation, luminescence, 0% = DMSO only, 100% = tamoxifen; series mostly up to 92.2 µM;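 further: cells exposed to compound for 16 hours before reading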
In short: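 Caspase 3/7 activation is measured as a luminescence increase (aminoluciferin substrate) after 16 h compound exposure of human hepatocarcinoma HepG2 cells. AC50 values are Hill fits, scaled between DMSO baseline and 100 uM tamoxifen stimulation.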

[9] = Cellular Toxicity (caspase-3) SK-N-SH (AID 661); conditions: SK-N-SH caspase-3 activation, qHTS; series mostly up to 91.7 µM;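 further: cells exposed to compound for 16 hours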
In short: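 Caspase 3/7 activation was read by luminogenic substrate cleavage after 16 hour treatment of SK-N-SH cells. Signal was scaled between DMSO and 10 uM staurosporine, and concentration-response data were fitted with the Hill equation for AC50.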

[10] = Cellular Toxicity (caspase-3) N2a (AID 665); conditions: N2a cells, luminescence, normalized: DMSO 0%, 10 µM staurosporine 100%; series mostly up to 92.2 µM;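 further: compound exposure lasted 16 h at 37 °C before readout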
In short: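 Caspase-3/7 activation measured as luminescence from Caspase-Glo reagent (1 h, room temperature) after 16 h compound exposure of mouse N2a cells. AC50 values from Hill-equation concentration-response, scaled between DMSO and 10 uM staurosporine.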

[11] = Cellular Toxicity (caspase-3) NIH 3T3 (AID 666); conditions: NIH 3T3 caspase-3 activation, apoptosis/toxicity; series mostly up to 92.2 µM
In short: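 Caspase-Glo 3/7 luminescence reported caspase activation in 1000 NIH 3T3 cells/well after 16 h compound exposure at 37 C. DMSO set basal and 100 uM tamoxifen set 100% stimulation; concentration-response modeled with the Hill equation for AC50.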

[12] = Cellular Toxicity (caspase-3) Renal Proximal Tubule (AID 667); conditions: renal proximal tubule cells; series mostly up to 91.7 µM;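 further: cells exposed to compound for 16 hours at 37 °C before detection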
In short: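 Luminescent caspase 3/7 signal from peptide-aminoluciferin cleavage measures apoptosis in freshly isolated rat kidney proximal tubule cells after 16 h compound exposure. Concentration-response data are normalized to DMSO and 10 uM staurosporine, and AC50 values come from Hill equation fits.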

[13] = MultiTox-Fluor Cytotoxicity Assay - LYMP1-003 - Dead Cells (AID 961); conditions: LYMP1-003 lymphoblastoid cells, dead-cell protease fluorescence; series mostly up to 92.2 µM; further: nearly all actives have a fitted effect of over 70% in size
In short: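 Human lymphoblastoid LYMP1-003 cells (2500/well) were treated with compounds for 16 hr at 37 C in complete medium. Dead-cell protease release was read by bis-AAF-R110 fluorescence (Ex/Em 485/520). AC50 came from Hill fits, normalized to DMSO and 15 uM tetraoctylammonium bromide.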

[14] = Cell Viability - LYMP2-007 (AID 979); conditions: LYMP2-007 lymphoblastoid cell viability; series mostly up to 92.2 µM;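 further: cells exposed to compound for 24 h before reading; nearly all actives have a fitted effect of over 60% in size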
In short: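 AC50 values come from Hill-equation fits of luminescent intracellular ATP (CellTiter-Glo, 30 min, room temperature) following 24 h compound exposure at 37 C. Cells: LYMP2-007 lymphoblastoid line, 2500 per well, in complete culture medium.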

[15] = Cell Viability - LYMP1-002 - Assay at 24 hr (AID 993); conditions: LYMP1-002 lymphoblastoid cells viability; series mostly up to 92.2 µM
In short: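 qHTS cytotoxicity at 24 h: CellTiter-Glo ATP luminescence in lymphoblastoid line LYMP1-002 incubated with compound at 37 °C. Concentration-response modeled with the Hill equation for AC50; tetraoctylammonium bromide served as positive control.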

[16] = qHTS Assay for Identification of Small Molecule Inducers of Hypoxia Response (AID 2120; active means well fitted curve in the direction sought with a large enough effect in the signal ratio, with a control signal flat, not every such curve was filed as active; the % refers to the signal ratio); conditions: hypoxia response reporter cells, beta-lactamase ratio readout; series mostly up to 104 µM
In short: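 Reporter induction read as the CCF4 blue/green (460nm/530nm) emission ratio after 2.5 h dye loading at room temperature. ME-180 HRE-beta-lactamase cells received titrated compounds for 17 h at 37 degrees Celsius; AC50 values derived.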

[17] = biological target: Peroxisome proliferator-activated receptor alpha (Homo sapiens) (UniProt Q07869); test: qHTS assay for small molecule agonists of the peroxisome proliferator-activated receptor alpha (PPARalpha) signaling pathway (AID 651778); conditions: PathHunter PPARalpha complementation, chemiluminescence, 6 h; hits give high values
In short: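 Chemiluminescence from complemented enzyme reported PPARalpha activation in cells after 6 hr of compound treatment at 37 C. The detection reagent was incubated for 60 min at room temperature, and compounds were scored as agonists.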

[18] = qHTS assay for small molecule agonists of the antioxidant response element (ARE) signaling pathway measured by Nrf2-dependant transcriptional activity - cell viability counter screen (AID 720653; active means well fitted curve in the direction sought with a large enough effect in the repeat runs; an effect the other way counts as inactive or inconclusive); conditions: ARE-bla HepG2 viability, CellTiter-Glo ATP luminescence, 16 h; hits give low values
In short: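 Cytotoxicity counter screen: intracellular ATP quantified by CellTiter-Glo luminescence in the same ARE-bla HepG2 plates, after 16 h compound exposure and a 2 h beta-lactamase substrate step.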

[19] = qHTS assay for cell viability of HEK293 cells (AID 743288); conditions: ATP luminescence (CellTiter-Glo), 18 h, hits give low values; further: nearly all actives have a fitted effect of over 50% in size
In short: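 ATP luminescence (CellTiter-Glo) reports metabolically competent cell number after parental HEK293 cells, 2,000/well, were treated with DMSO-dissolved compounds for 18 h at 37 C; reagent incubation 30 min, room temperature.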

[20] = qHTS assay for cell viability of the p53RE-bla HCT-116 cell line (AID 743292); conditions: p53RE-bla HCT-116 viability, ATP luminescence, 16 h; series mostly up to 95 µM; further: nearly all actives have a fitted effect of over 55% in size
In short: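 Intracellular ATP of p53RE-bla HCT-116 cells measured by luciferase luminescence following 16 h compound incubation at 37 C; DMSO-only wells served as vehicle controls.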

Peroxisome proliferator-activated receptor alpha (Homo sapiens), sequence (Q07869 whole entry, looked up): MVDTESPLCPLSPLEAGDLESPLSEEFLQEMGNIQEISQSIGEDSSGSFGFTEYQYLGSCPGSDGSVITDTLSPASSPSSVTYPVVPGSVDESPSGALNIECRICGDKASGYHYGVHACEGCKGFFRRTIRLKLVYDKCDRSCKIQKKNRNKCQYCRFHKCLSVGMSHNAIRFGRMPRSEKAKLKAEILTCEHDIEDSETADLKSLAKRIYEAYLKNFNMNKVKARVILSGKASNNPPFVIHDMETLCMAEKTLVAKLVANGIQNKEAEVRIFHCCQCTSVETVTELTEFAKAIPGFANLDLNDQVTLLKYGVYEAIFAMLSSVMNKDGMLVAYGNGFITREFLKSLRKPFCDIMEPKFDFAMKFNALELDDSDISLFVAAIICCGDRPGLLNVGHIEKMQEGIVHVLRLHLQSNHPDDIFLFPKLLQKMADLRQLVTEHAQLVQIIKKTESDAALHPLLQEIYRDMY

Structure (SMILES) | Potency [1] [µM] | Potency [2] | Potency [3] [µM] | Potency [4] [µM] | Potency [5] [µM] | Potency [6] [µM] | Potency [7] | outcome [8] | Potency [9] | outcome [10] | Potency [11] | outcome [12] | Potency [13] | Potency [14] | Potency [15] | Potency [16] | max response [17] | max response [18] | max response [19] | Potency [20]
O=C(Cl)OCc1ccccc1 | > 92 | > 92 µM | > 92 | > 92 | > 92 | > 92 | inactive | inactive | inactive | inactive | inactive | inactive | inactive | inactive | inactive | inactive | 0.201% | 6.86% | -3.33% | inactive
CCC[N+](=O)[O-] | > 92 | > 92 µM | > 92 | > 92 | > 92 | > 92 | inactive | inactive | inactive | inactive | inactive | inactive | inactive | inactive | inactive | inactive | -0.431% | -3.7% | 2.89% | inactive
Nc1cc(Cl)ccc1Cl | > 92 | > 92 µM | > 92 | > 92 | > 92 | > 92 | inactive | inactive | inactive | inactive | inactive | inactive | inactive | inactive | inactive | inactive | -1.24% | 5.24% | 7.64% | inactive
CC(C)(C)C(O)(CCc1ccc(Cl)cc1)Cn1cncn1 (centres undefined) | > 92 | > 92 µM | > 92 | > 92 | > 92 | > 92 | inactive | inactive | inactive | inactive | inactive | inactive | inactive | inactive | inactive | inactive | -3.73% and 1.11% | -4.58% and -0.482% | -1.87% and -20% | inactive
CC(Cl)(Cl)Cl | > 92 | > 92 µM | > 92 | > 92 | > 92 | > 92 | inactive | inactive | inactive | inactive | inactive | inactive | inactive | inactive | inactive | inactive | -3.93% and -1.58% | 0.834% and -5.56% | 6.17% and -1.09% | inactive
CC(C)(Cl)Cl | > 92 | > 92 µM | > 92 | > 92 | > 92 | > 92 | inactive | inactive | inactive | inactive | inactive | inactive | inactive | inactive | inactive | inactive | -2.59% | -1.91% | 1.9% | inactive
Cc1ccc(N=C=O)cc1N=C=O | > 92 | > 92 µM | > 92 | > 92 | > 92 | > 92 | inactive | inactive | inactive | inactive | inactive | inactive | inactive | inactive | inactive | inactive | -6.43% and 0.39% | -4.8% and -0.784% | -9.26% and -8.71% | inactive
Nc1ccc(Cl)c(Cl)c1 | > 92 | > 92 µM | > 92 | > 92 | > 92 | > 92 | inactive | inactive | inactive | inactive | inactive | inactive | inactive | inactive | inactive | inactive | -1.3% | -17.9% | -1.26% | inactive
C=C(Cl)CSC(=S)N(CC)CC | > 92 | > 92 µM | > 92 | > 92 | > 92 | > 92 | inactive | inactive | inactive | inactive | inactive | inactive | inactive | inactive | inactive | inactive | 11.5% | -13% | 5.22% | inactive
Cc1ccc(N)cc1C | > 92 | > 92 µM | > 92 | > 92 | > 92 | > 92 | inactive | inactive | inactive | inactive | inactive | inactive | inactive | inactive | inactive | inactive | -0.229% | -7.17% | 0.786% | inactive
CCCCNC(=O)n1c(NC(=O)OC)nc2ccccc21 | > 92 | 3.28 µM (active) | > 92 | > 92 | > 92 | > 92 |  | inactive | inactive | inactive | inactive | inactive | inactive | inactive | inactive | inactive | 0.197% and 0.6% | 2.42% and 7.38% | -16.4% and -17.6% | inactive
